High-throughput results deposited in PubChem by The Scripps Research Institute Molecular Screening Center.
Most compounds without a hit are left out; they make up all but 2.6% or so of the library.
PAFAH1B2 FP inh: PAFAH1B2 enzyme inhibitors, primary screen, biochemical, fluorescence polarization, human. Platelet-activating factor acetylhydrolase IB subunit alpha2 (Homo sapiens), P68402. recombinant PAFAH1B2, FP-rhodamine activity probe. inhibition, % at 3.39 µM. 1.2% of 340,000 active. AID 492953, 2010;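 active means inhibition above the mean of all tested compounds plus 3 SD, cut at about 24% in these data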;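 further: 0% = enzyme with DMSO and 100% = wells lacking PAFAH1B2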
Target sequence (P68402 whole entry, looked up): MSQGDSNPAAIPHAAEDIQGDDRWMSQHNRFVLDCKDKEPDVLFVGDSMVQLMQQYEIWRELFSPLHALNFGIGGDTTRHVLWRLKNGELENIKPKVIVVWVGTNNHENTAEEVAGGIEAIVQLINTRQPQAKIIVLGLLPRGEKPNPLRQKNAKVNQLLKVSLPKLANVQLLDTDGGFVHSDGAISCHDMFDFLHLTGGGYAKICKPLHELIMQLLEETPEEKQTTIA
PKA-R1A act: activators of PKA-R1A holoenzyme, primary screen, biochemical, fluorescence polarization, Cy5-IP20, bovine R1A, mouse PKAc | PKA-R1A dissociation; scaled: DMSO 0%, 113 µM cGMP 100% | cAMP-dependent protein kinase type I-alpha regulatory subunit (Bos taurus) + … | activation, % at 11.4 µM | 0.083% of 340,000 active;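 active means percent activation above the mean of all tested compounds plus 3 SD, cut at about 19% in these data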;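 further: higher means more PKAc released from R1A so a rise in polarization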
PAFAH1B3 FP inh: PAFAH1B3 enzyme inhibitors, primary screen, biochemical, fluorescence polarization, human. Platelet-activating factor acetylhydrolase IB subunit alpha1 (Homo sapiens), Q15102. recombinant PAFAH1B3, FP-rhodamine probe. inhibition, % at 3.39 µM. 0.28% of 340,000 active;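 active means inhibition above the screen-wide average of all tested compounds plus 3 SD, cut at about 25% in these data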;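 further: 0% = enzyme with DMSO only and 100% = wells lacking PAFAH1B3 protein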
PAFAH2 inh: PAFAH2 enzyme inhibitors, primary screen, biochemical, fluorescence polarization, human; recombinant PAFAH2, FP-rhodamine activity probe; inhibition, % at 3.39 µM; 0.99% of 340,000 active;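 active means inhibition above the mean over all tested compounds plus 3 SD, cut at about 30% in these data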;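 further: inhibitors block probe labeling of enzyme so polarization drops; 0% = enzyme with DMSO and 100% = wells lacking PAFAH2 protein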
PKA-R2B activ: activators of PKA-R2B holoenzyme, primary screen, biochemical, fluorescence polarization, Cy5-IP20, human; cAMP-dependent protein kinase catalytic subunit beta (Homo sapiens) + cAMP-dependent …; PKA-R2B holoenzyme dissociation; R2B truncated from residue 108, S112A mutant; 0% DMSO only, 100% 113 µM cGMP; activation, % at 11.4 µM; 0.079% of 340,000 active; AID 504700, 2011;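 active means activation above a cutoff set at the mean over all compounds plus 3 SD, cut at about 18% in these data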;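 further: higher means more holoenzyme dissociation and a rise in polarization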
pPAFAH FP inh: pPAFAH enzyme inhibitors, primary screen, biochemical, fluorescence polarization, human | recombinant pPAFAH, FP-rhodamine probe fluorescence polarization | Platelet-activating factor acetylhydrolase (Homo sapiens), Q13093 | inhibition, % at 3.39 µM | 1.5% of 330,000 active;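 active means inhibition above the mean inhibition across the screen plus 3 SD, cut at about 25% in these data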;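 further: inhibitors block binding of the rhodamine activity-based probe so polarization drops; 0% = enzyme with DMSO and 100% = wells lacking pPAFAH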
PAFAH1B3 confirm: PAFAH1B3 enzyme inhibitors, confirmation, biochemical, fluorescence polarization, human | inhibition, % at 3.39 µM | shares compounds with PAFAH1B3 FP inh | recombinant PAFAH1B3, FP-Rh activity-based probe | 30% of 390 active | AID 493032, 2011;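 active means average inhibition over triplicate runs above the hit cutoff set in the earlier primary screen, cut at about 25% in these data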;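 further: 0% = enzyme with DMSO and 100% = wells lacking PAFAH1B3 protein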
R2B FP artifact: fluorescence polarization artefacts, biochemical, artefact control for PKA-R2B activator project; FP artifact counterscreen; activation, % at 11.4 µM; shares compounds with PKA-R2B activ; 6% of 270 active; in the data active means activation above about 20%;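 further: Cy5 labelled IP20 peptide probe with compound but no PKA protein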
PKA-R2B act conf: activators of PKA-R2B holoenzyme, confirmation, biochemical, fluorescence polarization, human; shares compounds with PKA-R2B activ; PKA-R2B complex, activation; activation, % at 11.4 µM; 9% of 270 active; AID 504797, 2011; in the data active means activation above about 19%
Target sequence (P31323 whole entry, looked up): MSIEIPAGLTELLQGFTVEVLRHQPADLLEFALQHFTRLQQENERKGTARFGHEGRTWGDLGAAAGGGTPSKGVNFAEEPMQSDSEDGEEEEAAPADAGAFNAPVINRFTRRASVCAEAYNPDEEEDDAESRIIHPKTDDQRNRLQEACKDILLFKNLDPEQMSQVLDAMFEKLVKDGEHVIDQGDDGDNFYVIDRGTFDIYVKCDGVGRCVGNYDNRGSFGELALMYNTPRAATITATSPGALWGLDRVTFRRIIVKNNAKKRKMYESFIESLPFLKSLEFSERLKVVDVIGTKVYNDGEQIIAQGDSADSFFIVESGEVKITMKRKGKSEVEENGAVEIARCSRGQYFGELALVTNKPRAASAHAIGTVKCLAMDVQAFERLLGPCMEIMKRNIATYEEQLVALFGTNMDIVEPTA
Numbers without * were called inactive; . = not tested or not shown.

SMILES	PAFAH1B2 FP inh	PKA-R1A act	PAFAH1B3 FP inh	PAFAH2 inh	PKA-R2B activ	pPAFAH FP inh	R2B FP artifact	PKA-R2B act conf	others
NS(=O)(=O)c1ccc(-c2ccc(/C=C3\NC(=S)NC3=O)o2)cc1	3	-5	34*	-2	6	15	.	.	PAFAH1B3 confirm=12
CC(/C=C1\SC(=S)N(CCC(=O)Nc2ccc(O)cc2)C1=O)=C\c1ccccc1	3	-1	7	-15	6	2	.	.
CCC(NC(=O)OCc1ccccc1)C(=O)Oc1ccc2ccc(=O)oc2c1 (configuration not stated)	2	-15	7	1	19*	-5	0	3
COCCn1c(SCC(=O)NCCc2ccccc2)nc2c([nH]c3ccccc32)c1=O	-2	-6	1	7	20*	1	3	0
Cc1nc2cc(Cl)c(Cl)cc2n1-c1ccccn1	-4	-4	4	1	-3	3	.	.
CN1C(=O)C(=C2CCCCCC2)SC1=S	6	-1	7	-2	-2	3	.	.
O=C(NCc1cccc(Cl)c1)C1CCC(=O)N(CCN2CCOCC2)C1 (configuration not stated)	6	10	8	1	0	2	.	.
COCCN(C(=O)COC(=O)/C=C/c1cccs1)c1c(N)n(Cc2ccccc2)c(=O)[nH]c1=O	-5	6	-9	-2	23*	3	2	2
CC(=O)Oc1cccc(N2C(=O)c3cccc4c([N+](=O)[O-])ccc(c34)C2=O)c1	14	-9	28*	1	-9	5	.	.	PAFAH1B3 confirm=40*
Cc1ccc(C)c(N(CC(=O)NCCc2ccccc2)C(=O)CCC(=O)Nc2ccccn2)c1	2	-3	0	-14	6	8	.	.
COc1ccc(-c2csc(NC(=O)c3ccccc3Br)c2C(=O)O)cc1	7	2	0	6	-2	5	.	.
Cc1cccc(C(=O)Oc2ccc(/C=N/NC(=O)c3cc(O)cc(O)c3)cc2)c1	5	-12	26*	-17	0	.	.	.	PAFAH1B3 confirm=12
O=c1oc(-c2cccs2)nc2scc(-c3cccs3)c12	3	0	-4	-1	-9	3	.	.
CC1=CC(C)(C)NC(=S)N1c1cccc2cc(S(=O)(=O)O)ccc12	11	2	29*	12	-1	23	.	.	PAFAH1B3 confirm=24
Cc1ccc(C(=O)CCC(=O)OCC(=O)Nc2cc(S(=O)(=O)N(C)C)ccc2C)cc1	.	-1	.	.	0	.	.	.
CC(NC(=O)C1CCC(CNS(=O)(=O)c2ccc3c(c2)C(C)(C)C(=O)N3C)CC1)c1ccccc1 (configuration not stated)	5	1	-2	-1	-1	8	.	.
O=C(O)c1cccc(NC2=C(Cl)C(=O)c3ccccc3C2=O)c1	13	9	27*	21	22*	.	1	0	PAFAH1B3 confirm=23
CCCNC(=O)c1ccc2c(=O)c(O)c(-c3ccc(C)cc3)[nH]c2c1	10	4	27*	-20	-5	15	.	.	PAFAH1B3 confirm=6
O=C(COC(=O)c1ccccc1O)NC1CCCc2ccccc21 (configuration not stated)	4	1	6	4	21*	2	2	5
CCN(CC)c1ccc(N=Nc2nn(C)c(C)c2[N+](=O)[O-])cc1	15	-7	7	-7	-5	4	.	.
CC(=O)N(/N=C1\Sc2ccccc2C1=O)c1cccc(C)c1	7	3	42*	7	1	-6	.	.	PAFAH1B3 confirm=54*
CCC1NC(=O)c2cc(S(N)(=O)=O)c(Cl)cc2N1 (configuration not stated)	-2	10	1	-11	21*	4	4	2
COC(=O)COc1coc(CN2CCN(c3cccc(Cl)c3)CC2)cc1=O	-1	-8	8	4	8	3	.	.
O=C(O)c1ccc(CNC(=O)c2ccccc2NC(=O)c2cccc([N+](=O)[O-])c2)cc1	0	-6	2	-6	11	5	.	.
COc1ccc(N2CCN(C(=O)CSc3nc4nc(C)cc(C)n4n3)CC2)cc1	3	-19	9	-6	2	0	.	.
SMILES	PAFAH1B2 FP inh	PKA-R1A act	PAFAH1B3 FP inh	PAFAH2 inh	PKA-R2B activ	pPAFAH FP inh	R2B FP artifact	PKA-R2B act conf	others
COCCN(CCOC)C(=O)c1ccc(NS(=O)(=O)c2ccc3[nH]c(=O)[nH]c3c2)cc1	-2	-9	3	-1	1	-4	.	.
O=C(/C=C/c1ccc(S(=O)(=O)N2CCOCC2)cc1)NC(CO)C(O)c1ccc([N+](=O)[O-])cc1 (configuration not stated)	2	-10	-1	5	7	2	.	.
COc1ccc(/C=C(\C#N)C(=O)Nc2cccc3ncccc23)cc1OC	2	5	9	-1	-3	1	.	.
Cc1cc(C)c[n+](C2=C([O-])c3ccccc3C(=O)/C2=N\S(=O)(=O)c2cccs2)c1	4	-3	33*	9	-5	10	.	.	PAFAH1B3 confirm=23
CC1=C(/C=C/C(=O)O)C(C)(C)CCC1	15	4	-1	-4	-4	4	.	.
CCOC(=O)c1ccc(S(=O)(=O)NC2CCC(C)CC2)cc1 (configuration not stated)	6	8	-8	-5	-5	7	.	.
COc1ccc(/C=C/C(=O)OCC(=O)NC2CCCCCC2)cc1	.	-6	.	.	-2	.	.	.
Cn1c(CCCOc2ccc(Cl)cc2Cl)nnc1SCC(=O)Nc1nccs1	6	-1	2	5	20*	4	0	2
Cn1nc(C(F)(F)F)c(C(=O)Nc2ccc(F)cc2)c1Cl	0	-1	7	-3	20*	-5	-2	2
Cc1ccc(N2C(=O)C3ON(c4ccccc4)C(c4ccncc4)C3C2=O)cc1 (configuration not stated)	9	3	3	-1	20*	1	2	3
O=C(O)c1cccc(S(=O)(=O)Nc2ccc(O)c(Sc3nc4ccccc4s3)c2)c1	13	7	-2	-5	1	11	.	.
